Structures can show the parent of a compound that is named as a salt.
Tests used:
Details in all cases: incubation time: 27 h, anaerobic, 37 °C;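 for the amine columns active = adjusted P below 0.05 in both replicates with a change the same way and a mean fold change under 0.8 or over 1.25; inactive = the rest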
[1] = test system: Clostridium sporogenes DSM 1664; experiment: growth (OD595) fold change vs plate DMSO controls (fold change (ratio)); higher = more growth
Procedure, shortened: (§1)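 Anaerobic 27 h, 37 °C mGAM 96-well cultures were shaken, then read for absorbance at 595 nm. Values were blank-subtracted and corrected for compound background using 20 µM compound solutions in water. A calibration factor of 5 converted them to OD. Growth is the fold change versus the median of plate DMSO controls. Fold changes above 1.5 were set to NA, and values are the mean of 2 biological replicates.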

Escherichia coli IAI1 [2] = experiment: as above
Procedure, shortened: as §1

[3] = test system: Klebsiella aerogenes DSM 30053; experiment: as above
Procedure, shortened: as §1

[4] = test system: Ruminococcus gnavus DSM 108212; experiment: as above
Procedure, shortened: as §1

[5] = test system: Klebsiella aerogenes DSM 30053; experiment: fold change of Histamine concentration vs plate DMSO controls (fold change (ratio)); higher = more amine produced, active = hit call of the paper (significant change in both replicates, either direction)
Procedure, shortened: (§2)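 Each value is the fold change relative to DMSO-only wells on the same plate. Four gut bacterial strains were grown anaerobically in mGAM at 37 °C for 27 h in 80 µL wells, starting at OD 0.1 before a 1:1 dilution, with compounds at 20 µM final (sweeteners 50 µM). Whole cultures were extracted with cold acetonitrile/methanol containing 0.1% formic acid, centrifuged, and amines were quantified by LC–triple-quadrupole MS (dynamic MRM) against external calibration curves with within-batch drift correction. Values are means of 2 biological replicates.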

[6] = test system: Clostridium sporogenes DSM 1664; experiment: fold change of Tryptamine concentration vs plate DMSO controls (fold change (ratio)); higher = more amine produced, active = hit call of the paper (significant change in both replicates, either direction)
Procedure, shortened: as §2

[7] = test system: Ruminococcus gnavus DSM 108212; experiment: as above
Procedure, shortened: as §2

Escherichia coli IAI1 [8] = experiment: fold change of Putrescine concentration vs plate DMSO controls (fold change (ratio)); higher = more amine produced, active = hit call of the paper (significant change in both replicates, either direction)
Procedure, shortened: as §2

[9] = test system: Klebsiella aerogenes DSM 30053; experiment: as above
Procedure, shortened: as §2

Escherichia coli IAI1 [10] = experiment: fold change of Cadaverine concentration vs plate DMSO controls (fold change (ratio)); higher = more amine produced, active = hit call of the paper (significant change in both replicates, either direction)
Procedure, shortened: as §2

[11] = test system: Klebsiella aerogenes DSM 30053; experiment: as above
Procedure, shortened: as §2

[12] = test system: Ruminococcus gnavus DSM 108212; experiment: fold change of 2-Phenylethylamine concentration vs plate DMSO controls (fold change (ratio)); higher = more amine produced, active = hit call of the paper (significant change in both replicates, either direction)
Procedure, shortened: as §2

SMILES | growth [1] | growth (Escherichia coli IAI1 [2]) | growth [3] | growth [4] | fold change of Histamine concentration [5] | fold change of Tryptamine concentration [6] | fold change of Tryptamine concentration [7] | fold change of Putrescine concentration (Escherichia coli IAI1 [8]) | fold change of Putrescine concentration [9] | fold change of Cadaverine concentration (Escherichia coli IAI1 [10]) | fold change of Cadaverine concentration [11] | fold change of 2-Phenylethylamine concentration [12]
COc1ccc2[nH]cc(CCNC(C)=O)c2c1 [Melatonin] (20 µM) | 0.916 | 0.932 | 1.06 | 0.789 | 0.94 (inactive) | 1.03 (inactive) | 1.01 (inactive) | 0.98 (inactive) | 0.999 (inactive) | 0.999 (inactive) | 1 (inactive) | 0.98 (inactive)
CC(C)C(=O)c1c(C(C)C)nn2ccccc12 [Ibudilast] (20 µM) | 0.946 | 0.973 | 1.02 | 0.991 | 1.02 (inactive) | 0.996 (inactive) | 1.08 (inactive) | 1.26 (inactive) | 0.984 (inactive) | 0.987 (inactive) | 0.997 (inactive) | 1.09 (inactive)
c1ccc(CN(CC2=NCCN2)c2ccccc2)cc1 [Antazoline hydrochloride] (20 µM) | 0.903 | 0.968 | 0.958 | 0.834 | 1.06 (inactive) | 0.965 (inactive) | 1.06 (inactive) | 0.929 (inactive) | 1.01 (inactive) | 1.07 (inactive) | 0.998 (inactive) | 1.08 (inactive)
CC[C@H](C)C(=O)O[C@H]1C[C@H](O)C=C2C=C[C@H](C)[C@H](CC[C@@H](O)C[C@@H](O)CC(=O)O)[C@H]21 [Pravastatin] (20 µM) | 0.87 | 1.09 | 0.973 | 1.15 | 1.1 (inactive) | 1.12 (inactive) | 1.08 (inactive) | 1.11 (inactive) | 0.975 (inactive) | 0.904 (inactive) | 1.01 (inactive) | 1.1 (inactive)
Cc1cc2c(cc1S(N)(=O)=O)S(=O)(=O)CCC2 [Meticrane] (20 µM) | 0.974 | 1.03 | 1.02 | 1.24 | 1.05 (inactive) | 1.01 (inactive) | 0.986 (inactive) | 0.983 (inactive) | 1.01 (inactive) | 1.02 (inactive) | 0.986 (inactive) | 1 (inactive)
COC(=O)[C@H]1[C@H]2C[C@@H]3c4[nH]c5cc(OC)ccc5c4CCN3C[C@H]2C[C@@H](OC(=O)c2cc(OC)c(OC)c(OC)c2)[C@@H]1OC [Reserpine] (20 µM) | 1.21 | 0.987 | 1.02 | 1.01 | 0.943 (inactive) | 1.07 (inactive) | 1.04 (inactive) | 0.935 (inactive) | 0.983 (inactive) | 0.966 (inactive) | 1.01 (inactive) | 1.07 (inactive)
CC1(C)[C@@H](OC(=O)CCC(=O)O)CC[C@]2(C)[C@H]3C(=O)C=C4[C@@H]5C[C@@](C)(C(=O)O)CC[C@]5(C)CC[C@@]4(C)[C@]3(C)CC[C@@H]12 [Carbenoxolone disodium salt] (20 µM) | 1.06 | 0.984 | 0.977 | 0.91 | 1.03 (inactive) | 0.925 (inactive) | 1.04 (inactive) | 1.04 (inactive) | 1.02 (inactive) | 0.999 (inactive) | 0.993 (inactive) | 1.07 (inactive)
CCOC(=O)[C@H](CCc1ccccc1)N[C@@H](C)C(=O)N1C(=O)N(C)C[C@H]1C(=O)O [Imidapril hydrochloride] (20 µM) | 1.19 | 1.05 | 1.05 | 1.2 | 0.963 (inactive) | 0.931 (inactive) | 1.03 (inactive) | 1.05 (inactive) | 0.997 (inactive) | 1.01 (inactive) | 0.989 (inactive) | 1.05 (inactive)
O=c1oc2cc(O)ccc2s1 [Tioxolone] (20 µM) | 1.04 | 1.01 | 0.979 | 1.07 | 1.02 (inactive) | 1.05 (inactive) | 0.987 (inactive) | 1.02 (inactive) | 0.997 (inactive) | 0.989 (inactive) | 0.987 (inactive) | 0.959 (inactive)
CN(C)CCc1c[nH]c2ccc(Cn3cncn3)cc12 [Rizatriptan benzoate] (20 µM) | 0.987 | 0.971 | 1.02 | 0.996 | 0.934 (inactive) | 1 (inactive) | 1.01 (inactive) | 0.97 (inactive) | 1.01 (inactive) | 1.02 (inactive) | 1.01 (inactive) | 0.989 (inactive)
CCn1cc(C(=O)O)c(=O)c2cnc(N3CCCC3)nc21 [Piromidic acid] (20 µM) | 1.09 | 1.01 | 1 | 0.973 | 0.944 (inactive) | 1.02 (inactive) | 1.06 (inactive) | 0.913 (inactive) | 1.02 (inactive) | 1.06 (inactive) | 0.999 (inactive) | 1.09 (inactive)
CC1(C)O[C@@H]2C[C@H]3[C@@H]4C[C@H](F)C5=CC(=O)C=C[C@]5(C)[C@@]4(F)[C@@H](O)C[C@]3(C)[C@]2(C(=O)CO)O1 [Fluocinolone acetonide] (20 µM) | 1.13 | 1.04 | 1.01 | 0.973 | 1.06 (inactive) | 1.02 (inactive) | 0.996 (inactive) | 1.05 (inactive) | 1.04 (inactive) | 1.05 (inactive) | 1 (inactive) | 0.976 (inactive)
C1CCC(C(CC2CCCCN2)C2CCCCC2)CC1 (stereo not given) [Perhexiline maleate] (20 µM) | 1.14 | 1 | 1 | 0.952 | 0.983 (inactive) | 1.03 (inactive) | 0.771 (active) | 1.05 (inactive) | 1.01 (inactive) | 1.05 (inactive) | 1 (inactive) | 0.892 (inactive)
CN(C)CCC(c1ccc(Cl)cc1)c1ccccn1 (stereo not given) [Chlorpheniramine maleate] (20 µM) | 0.73 | 0.712 | 0.719 | 0.699 | 0.983 (inactive) | 1.05 (inactive) | 1.03 (inactive) | 0.846 (inactive) | 0.989 (inactive) | 1.43 (active) | 1 (inactive) | 1.02 (inactive)
CN1CCCN=C1/C=C/c1cccc(O)c1 [Oxantel pamoate] (20 µM) | 1.1 | 1.04 | 1.03 | 0.853 | 0.924 (inactive) | 1.05 (inactive) | 1.06 (inactive) | 1.03 (inactive) | 0.967 (inactive) | 1.01 (inactive) | 1.01 (inactive) | 1.08 (inactive)
OC[C@@H](O)[C@@H](O)CO [Erythritol] (50 µM) | 0.882 | 1.12 | 0.977 | 1.02 | 1.05 (inactive) | 1 (inactive) | 0.974 (inactive) | 1.03 (inactive) | 0.995 (inactive) | 1.05 (inactive) | 0.993 (inactive) | 0.945 (inactive)
CC(C)(C)C(=O)OCOC(=O)[C@@H]1N2C(=O)[C@@H](/N=C/N3CCCCCC3)[C@H]2SC1(C)C [Pivmecillinam hydrochloride] (20 µM) | 0.954 | 1.01 | 0.909 | 1.2 | 0.597 (active) | 1.01 (inactive) | 1.03 (inactive) | 1.02 (inactive) | 0.954 (inactive) | 1.46 (active) | 1.01 (inactive) | 1.03 (inactive)
CC(=O)OC(C)OC(=O)C(C)c1ccc(-c2ccccc2)c(F)c1 (stereo not given) [Flurbiprofen axetil] (20 µM) | 1.11 | 1.03 | 0.976 | 0.996 | 1.01 (inactive) | 1.04 (inactive) | 1.07 (inactive) | 1.04 (inactive) | 1 (inactive) | 1.07 (inactive) | 0.987 (inactive) | 1.04 (inactive)
O=C(O)c1cccnc1 [Niacin] (20 µM) | 0.979 | 1.07 | 1.01 | 0.963 | 0.97 (inactive) | 0.994 (inactive) | 1.03 (inactive) | 1 (inactive) | 1.03 (inactive) | 0.981 (inactive) | 1.02 (inactive) | 0.993 (inactive)
CC(C)(C#N)c1cc(Cn2cncn2)cc(C(C)(C)C#N)c1 [Anastrozole] (20 µM) | 0.911 | 1.16 | 1.01 | 1.02 | 1.02 (inactive) | 1.11 (inactive) | 1.09 (inactive) | 1.06 (inactive) | 0.954 (inactive) | 1.01 (inactive) | 0.994 (inactive) | 1.1 (inactive)
CCOC(=O)[N-]c1c[n+](N2CCOCC2)no1 [Molsidomine] (20 µM) | 0.839 | 1.04 | 0.98 | 0.196 | 1.03 (inactive) | 1.19 (inactive) | 0.153 (active) | 0.994 (inactive) | 1.02 (inactive) | 0.951 (inactive) | 1 (inactive) | 0.14 (active)
CCC(Cc1c(I)cc(I)c(N)c1I)C(=O)O (stereo not given) [Iopanoic acid] (20 µM) | 0.989 | 1.13 | 1 | 1.05 | 0.999 (inactive) | 0.978 (inactive) | 0.879 (inactive) | 1.1 (inactive) | 0.994 (inactive) | 1.04 (inactive) | 0.985 (inactive) | 0.969 (inactive)
CC(C)(O)c1ccccc1CC[C@@H](SCC1(CC(=O)O)CC1)c1cccc(/C=C/c2ccc3ccc(Cl)cc3n2)c1 [Montelukast] (20 µM) | 0.909 | 1 | 1.02 | 0.923 | 1.07 (inactive) | 0.587 (active) | 0.851 (inactive) | 0.994 (inactive) | 1.05 (inactive) | 1.03 (inactive) | 1.01 (inactive) | 0.842 (inactive)
CCCSc1nc(N[C@@H]2C[C@H]2c2ccc(F)c(F)c2)c2nnn([C@@H]3C[C@H](OCCO)[C@@H](O)[C@H]3O)c2n1 [Ticagrelor] (20 µM) | 1.15 | 0.999 | 1.02 | 1.03 | 0.977 (inactive) | 0.88 (inactive) | 0.748 (active) | 1.04 (inactive) | 1.04 (inactive) | 1.07 (inactive) | 1.01 (inactive) | 0.802 (inactive)
CC(C)Nc1cccnc1N1CCN(C(=O)c2cc3cc(NS(C)(=O)=O)ccc3[nH]2)CC1 [Delavirdine] (20 µM) | 1.03 | 1.01 | 0.995 | 0.754 | 1.04 (inactive) | 0.965 (inactive) | 1.05 (inactive) | 0.984 (inactive) | 0.906 (inactive) | 1.04 (inactive) | 1.05 (inactive) | 1.04 (inactive)

Reference: the supplement of paper PMC12494721
